# Reference: the supplement of paper PMC9588786
# ± gives the standard deviation of the averaged measurements.
# System: HT-1080
# Assay: relative cell viability with RSL3 co-treatment (fraction of control); higher = stronger protection from RSL3-induced ferroptosis (higher viability)
# Settings: 10 µM
# 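Note: viability read as CCK-8 absorbance at 450 nm in cells co-exposed to the GPX4 inhibitor RSL3, relative to a 0.01% DMSO vehicle control.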
row,SMILES,relative cell viability
1,O=C(O)[C@]1(Cc2cccc(Nc3nccs3)n2)CC[C@@H](Oc2cccc(Cl)c2F)CC1,1.02 ± 0.14
2,Cc1ncc(-c2ccnc(Nc3ccc(S(C)(=O)=O)cc3)n2)n1C(C)C,0.43 ± 0.095
3,Cc1ccc(Nc2nccc(N(C)c3ccc4c(C)n(C)nc4c3)n2)cc1S(N)(=O)=O [Pazopanib],0.71 ± 0.12
4,COc1ccc2c(Oc3ccc(NC(=O)c4c(C)n(CC(C)(C)O)n(-c5ccccc5)c4=O)nc3)ccnc2c1,0.76 ± 0.052
5,CN1CCN(Cc2ccc(-c3cnc4[nH]cc(-c5ccc6[nH]ccc6c5)c4c3)cc2)CC1,0.497 ± 0.04
6,Cc1csc(-c2nnc(Nc3ccc(Oc4ncccc4-c4ccnc(N)n4)cc3)c3ccccc23)c1,0.56 ± 0.087
7,CCOc1cc(C(=O)N2CCC(N3CCN(C)CC3)CC2)ccc1Nc1ncc2c(n1)N(C1CCCC1)c1ccccc1C(=O)N2C,0.457 ± 0.031
8,Cc1cc(Nc2nc(N[C@@H](C)c3ncc(F)cn3)ncc2Cl)[nH]n1,0.597 ± 0.12
9,N#Cc1ccc2[nH]c(O)c(-c3ccc(CN4CCOCC4)cn3)c2c1,0.75 ± 0.046
10,Cc1ccc(C(=O)Nc2ccc(CN3CCN(C)CC3)c(C(F)(F)F)c2)cc1C#Cc1cnc2cccnn12,0.64 ± 0.11
11,Cn1c(Nc2ccc(C(F)(F)F)cc2)nc2cc(Oc3ccnc(-c4ncc(C(F)(F)F)[nH]4)c3)ccc21,0.593 ± 0.091
12,CSc1cccc(Nc2ncc3cc(-c4c(Cl)cccc4Cl)c(=O)n(C)c3n2)c1,0.683 ± 0.1
13,C=CCc1ccc(O)c(-c2ccc(O)c(CC=C)c2)c1 [Honokiol],0.85 ± 0.04
14,OC(c1cc(-c2ccc(Cl)cc2)nc2ccccc12)C1CCCCN1 (centres undefined) [Vacquinol-1],0.0533 ± 0.035
